From PubChem BioAssay AID1159580 (chemical genetic matrix, 2015)
Hit rate of the full screen: of about 5,500 compounds, about 2,000 (36%) were called active. Not shown: some 18% with an inconclusive outcome. Cut-off read from the data, not from the text of the source: active = normalized growth mostly below about 0.91 (no sharp cut-off); inconclusive = no clear call, values can overlap the other calls; inactive = mostly above about 0.92. The list shows a part of the results.

Test: chemical genetic growth profiling, strain panel (AID 1159580);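 note: tested at 20 µM; growth read once vehicle control cultures reached saturation at 30 °C; 1 = growth at the plate median or of vehicle wells; lower values mean less growth of the strain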
Details: S. cerevisiae deletion strains, growth OD

Measured: normalized growth

COc1ccc2c(c[n+](C)c3c4cc5c(cc4ccc23)OCO5)c1OC
active: locus YAL040C, strain CLN3, active compounds read low 0.583 | locus YER002W, strain NOP16, active compounds read low 0.58 | locus YGR078C, strain PAC10, active compounds read low 0.496 | locus YMR307W, strain GAS1, active compounds read low 0.131 | locus YNL175C, strain NOP13, active compounds read low 0.519 | locus YNL197C, strain WHI3, active compounds read low 0.69 | locus YNL224C, strain SQS1, active compounds read low 0.255 | locus YOR083W, strain WHI5 (second series), active compounds read low 0.175
